Reference: PubChem BioAssay
Activity calls are given as the source filed them. Unless noted, no rule for the calls is given here.

Experiments:
[1] = test system: Wnt5a (protein binding on small-molecule microarray); assay: small molecules binding Wnt5a protein – biophysical, small-molecule microarray, 635/667 nm fluorescence, primary screen (AID 1142); details: 635 nm fluorescence, higher = more signal;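 also: fluorescence read at 667 nm with signal to noise per printed feature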
[2] = ATP-based viability of Huh7 replicon cells – cell-based, CellTiter-Glo luminescence, basal, 48 h, cytotoxicity control for HCV replication inhibitor project, primary screen (AID 1143); details: higher = more signal, called active from +8 up or from −8 down;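 also: Huh7 hepatoma cells carrying a hepatitis C replication reporter with no stimulus; test concentration not given here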
[3] = Pseudomonas biofilm growth suppression – PAO1 strain, BacTiter-Glo luminescence, LB-PBS, primary screen (AID 1144); details: P. aeruginosa PAO1 biofilm, 12 h, higher = more signal
[4] = basal CRE-LacZ reporter activity in PC12 – cell-based, unstimulated, primary screen (AID 1145); details: no forskolin, luminescence, 4.5 h, higher = more signal, called active from +8 up or from −8 down
[5] = forskolin-driven CRE-LacZ activity in PC12 – cell-based, CRE-LacZ reporter, forskolin-stimulated, primary screen (AID 1146); details: luminescence, 4.5 h, higher = more signal, called active from +8 up or from −8 down;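 also: PC12 cells with 6xCRE LacZ reporter stimulated by forskolin 10 µM; beta-galactosidase reporter signal reflecting CREB driven transcription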
[6] = biological target: Streptavidin (Streptomyces avidinii) (UniProt P22629); assay: compounds binding control protein streptavidin – biophysical, small-molecule microarray, 635/667 nm fluorescence, artefact control for SMM compound annotation, primary screen (AID 1147); details: higher = more signal;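 also: signal reflects streptavidin binding to arrayed compounds as a control protein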
Chain of Streptavidin (Streptomyces avidinii) (P22629 whole entry, looked up): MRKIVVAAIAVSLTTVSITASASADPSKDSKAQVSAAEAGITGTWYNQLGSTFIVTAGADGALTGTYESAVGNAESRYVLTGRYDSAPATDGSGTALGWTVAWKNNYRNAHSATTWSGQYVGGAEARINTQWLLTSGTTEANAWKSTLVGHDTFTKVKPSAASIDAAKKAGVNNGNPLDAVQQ

[7] = probe aInhba binding on compound microarray – biochemical, small-molecule microarray, 635/667 nm fluorescence, primary screen (AID 1148); details: higher = more signal;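 also: score merges 667nm spot fluorescence with signal-to-noise for antibody binding to printed compounds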
Torsin-1A (Homo sapiens) [8] = biological target: Torsin-1A (Homo sapiens) (UniProt O14656); assay: TOR1A wild-type binding on microarray – cell lysate, small-molecule microarray, lysate, 635/667 nm, primary screen (AID 1149); details: COS7 hTOR1A-WT lysate, 635 nm fluorescence, higher = more signal
Chain of Torsin-1A (Homo sapiens) (O14656 whole entry, looked up): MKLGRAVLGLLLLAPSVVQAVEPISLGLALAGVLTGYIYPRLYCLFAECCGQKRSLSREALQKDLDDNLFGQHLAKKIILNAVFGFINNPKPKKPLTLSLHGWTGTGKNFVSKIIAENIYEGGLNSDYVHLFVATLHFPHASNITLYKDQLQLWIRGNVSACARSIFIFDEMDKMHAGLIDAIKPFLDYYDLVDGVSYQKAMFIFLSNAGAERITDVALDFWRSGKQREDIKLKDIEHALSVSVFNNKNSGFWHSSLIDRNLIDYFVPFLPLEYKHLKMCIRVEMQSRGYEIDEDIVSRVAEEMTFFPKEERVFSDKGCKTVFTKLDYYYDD

Torsin-1A (Homo sapiens) [9] = biological target: Torsin-1A (Homo sapiens) (UniProt O14656); assay: torsin A mutant lysate binding on microarrays – cell lysate, small-molecule microarray, COS7 lysate, 635/667 nm fluorescence, primary screen (AID 1150); details: COS7 hTOR1A mutant lysate, 635 nm fluorescence, higher = more signal;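 also: score pools 667 nm emission and signal to noise measuring lysate protein binding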
[10] = test system: Sonic hedgehog protein (Shh); assay: Sonic hedgehog microarray binding compounds – biochemical, small-molecule microarray, 635/667 nm fluorescence, primary screen (AID 1151); details: 635 nm fluorescence, higher = more signal;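 also: Shh protein binding to compounds spotted on small-molecule microarray slides; score combines spot fluorescence intensity with signal-to-noise across triplicate slides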
[11] = optical density shifts of acrAB sulA E. coli – strain DRC41, OD650, 48 h, E. coli filamentation inducer project, primary screen (AID 1152); details: higher = more signal, called active from +8 up or from −8 down;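 also: E. coli MC1000 strain DRC41 lacking acrAB efflux pump and sulA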
[12] = probe aLefty1 binding on compound microarray – biochemical, small-molecule microarray, 635/667 nm fluorescence, primary screen (AID 1153); details: higher = more signal;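 also: score merges spot fluorescence with signal-to-noise ratio from the scanned slide images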
[13] = plasmodial surface anion channel blockers, osmotic lysis – cell-based, P. falciparum Indochina, OD700, 1 h, primary screen (AID 1154); details: P. falciparum Indochina infected RBC osmotic lysis, higher = more signal, called active from +8 up or from −8 down
[14] = plasmodial surface anion channel blockers, osmotic lysis – cell-based, P. falciparum Indochina, OD700, 2 h, primary screen (AID 1155);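 also: lysis reports solute entry through the parasite surface anion channel PSAC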; details: P. falciparum Indochina infected erythrocytes, higher = more signal, called active from +8 up or from −8 down
[15] = changes in parasitized red cell lysis, either direction – P. falciparum Indochina, OD700, 3 h, PSAC antagonist project, primary screen (AID 1156); details: P. falciparum-infected erythrocytes, osmotic lysis, higher = more signal, called active from +8 up or from −8 down
[16] = plasmodial surface anion channel blockers, osmotic lysis – cell-based, P. falciparum Indochina, OD700, 18 h, primary screen (AID 1157); details: P. falciparum Indochina infected erythrocytes, osmotic lysis OD700, 18 h; higher = more signal, called active from +8 up or from −8 down
[17] = S6 kinase pathway phospho-S6 level changes – cell-based, A549, cytoblot, luminescence, serum-stimulated, primary screen (AID 1158); details: 5 h, higher = more signal;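 also: serum-stimulated A549 lung adenocarcinoma cells; signal is phosphorylated S6 detected by cytoblot immunostaining with HRP secondary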
[18] = biological target: NADPH oxidase 2 (Homo sapiens) (UniProt P04839); assay: compounds shifting NOX2 Amplex Red fluorescence – cell-based, HEK293-NOX2, PMA-stimulated, NOX inhibitor project, primary screen (AID 1159); details: 45 min, higher = more signal, called active from +8 up or from −8 down; also: test concentration not given here
Chain of NADPH oxidase 2 (Homo sapiens) (P04839 whole entry, looked up): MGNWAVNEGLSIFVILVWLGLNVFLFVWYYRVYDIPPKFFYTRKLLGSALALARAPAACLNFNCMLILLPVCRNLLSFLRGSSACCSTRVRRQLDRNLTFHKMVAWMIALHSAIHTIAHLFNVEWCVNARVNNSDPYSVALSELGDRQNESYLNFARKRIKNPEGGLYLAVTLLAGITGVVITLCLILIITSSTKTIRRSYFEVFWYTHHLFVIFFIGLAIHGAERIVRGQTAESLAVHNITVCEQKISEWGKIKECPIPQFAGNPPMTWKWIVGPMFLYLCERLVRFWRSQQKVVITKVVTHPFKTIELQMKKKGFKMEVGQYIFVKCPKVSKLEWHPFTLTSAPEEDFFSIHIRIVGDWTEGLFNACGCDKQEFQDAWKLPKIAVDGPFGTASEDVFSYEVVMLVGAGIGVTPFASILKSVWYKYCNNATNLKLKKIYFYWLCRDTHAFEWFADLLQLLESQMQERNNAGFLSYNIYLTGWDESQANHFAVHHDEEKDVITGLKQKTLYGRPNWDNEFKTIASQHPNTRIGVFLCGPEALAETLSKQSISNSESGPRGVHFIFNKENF

[19] = biological target: NADPH oxidase 4 (Homo sapiens) (UniProt Q9NPH5); assay: compounds shifting NOX4 Amplex Red fluorescence – cell-based, HEK293-NOX4, tetracycline-induced, NOX inhibitor project, primary screen (AID 1160); details: HEK293-NOX4, Amplex Red H2O2 fluorescence, 45 min; higher = more signal, called active from +8 up or from −8 down
Chain of NADPH oxidase 4 (Homo sapiens) (Q9NPH5 whole entry, looked up): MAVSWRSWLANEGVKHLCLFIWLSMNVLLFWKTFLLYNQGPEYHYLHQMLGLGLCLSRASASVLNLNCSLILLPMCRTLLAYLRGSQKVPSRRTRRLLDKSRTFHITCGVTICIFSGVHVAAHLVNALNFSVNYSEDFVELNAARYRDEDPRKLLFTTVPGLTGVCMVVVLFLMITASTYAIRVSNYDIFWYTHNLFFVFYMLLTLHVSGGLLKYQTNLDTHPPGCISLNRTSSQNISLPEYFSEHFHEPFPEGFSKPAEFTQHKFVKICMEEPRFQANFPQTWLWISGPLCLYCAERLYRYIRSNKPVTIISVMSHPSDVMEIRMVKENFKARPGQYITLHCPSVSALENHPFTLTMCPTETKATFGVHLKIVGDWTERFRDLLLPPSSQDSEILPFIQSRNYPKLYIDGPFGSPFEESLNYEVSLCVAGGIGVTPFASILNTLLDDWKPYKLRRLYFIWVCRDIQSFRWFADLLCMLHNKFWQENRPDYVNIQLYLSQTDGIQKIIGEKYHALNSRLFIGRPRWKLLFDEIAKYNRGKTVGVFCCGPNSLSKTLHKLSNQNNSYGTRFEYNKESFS

[20] = biological target: NADPH oxidase 5 (Homo sapiens) (UniProt Q96PH1); assay: compounds shifting NOX5 Amplex Red fluorescence – cell-based, HEK293-NOX5, NOX inhibitor project, primary screen (AID 1161); details: HEK293-NOX5, ionomycin, 45 min, higher = more signal
Chain of NADPH oxidase 5 (Homo sapiens) (Q96PH1 whole entry, looked up): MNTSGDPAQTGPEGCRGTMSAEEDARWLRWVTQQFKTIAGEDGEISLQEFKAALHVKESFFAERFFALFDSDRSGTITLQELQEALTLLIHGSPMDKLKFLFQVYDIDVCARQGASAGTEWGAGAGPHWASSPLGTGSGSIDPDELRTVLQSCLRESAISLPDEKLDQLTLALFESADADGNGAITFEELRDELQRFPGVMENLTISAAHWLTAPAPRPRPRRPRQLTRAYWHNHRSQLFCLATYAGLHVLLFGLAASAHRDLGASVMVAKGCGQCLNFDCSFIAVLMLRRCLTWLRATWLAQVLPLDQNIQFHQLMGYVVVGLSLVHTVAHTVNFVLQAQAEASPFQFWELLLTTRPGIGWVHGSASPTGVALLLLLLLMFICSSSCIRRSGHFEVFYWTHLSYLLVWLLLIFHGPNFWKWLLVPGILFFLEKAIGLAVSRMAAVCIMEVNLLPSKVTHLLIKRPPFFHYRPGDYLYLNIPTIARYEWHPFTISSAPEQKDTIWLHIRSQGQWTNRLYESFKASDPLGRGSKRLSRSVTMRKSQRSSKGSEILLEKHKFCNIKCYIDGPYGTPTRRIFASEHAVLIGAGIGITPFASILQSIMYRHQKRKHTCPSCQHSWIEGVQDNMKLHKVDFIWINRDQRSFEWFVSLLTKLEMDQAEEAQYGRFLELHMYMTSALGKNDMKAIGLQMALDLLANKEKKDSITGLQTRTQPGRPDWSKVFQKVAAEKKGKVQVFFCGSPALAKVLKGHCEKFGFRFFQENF

Compound | composite z-score [1] | z-score [2] | z-score [3] | z-score [4] | z-score [5] | composite z-score [6] | composite z-score [7] | composite z-score (Torsin-1A (Homo sapiens) [8]) | composite z-score (Torsin-1A (Homo sapiens) [9]) | composite z-score [10] | z-score [11] | composite z-score [12] | z-score [13] | z-score [14] | z-score [15] | z-score [16] | z-score [17] | z-score [18] | z-score [19] | z-score [20]
O=C1NC(=O)C2C1C=CC(C(O)C1CC=CCC1)N2Nc1ccccn1 (stereo not given) | 0.524 | 0.607 (inactive) | -0.893 (inactive) | -0.329 (inactive) | 0.383 (inactive) | 0.0992 | -0.0645 | 0.153 | -0.0899 | 0.682 | -0.629 (inactive) | -0.0172 | -0.158 (inactive) | -0.0567 (inactive) | 0.0677 (inactive) | 0.288 (inactive) | -0.259 | -2.27 (inactive) | -2.52 (inactive) | -1.61
C=C(/C(=C/C[C@H](OC(=O)c1ccncc1)c1ccc(OCCO)cc1)c1cc(C(=O)OC)ccc1OC)C(C)C | -0.0134 | -3.91 (inactive) | -0.518 (inactive) | 3.9 (inactive) | -0.359 (inactive) | 1.23 | -0.016 | -0.511 | 0.284 | 0.711 | 0.936 (inactive) | 0.0455 | 14.5 (active) | 1.19 (inactive) | 1.29 (inactive) | -1.07 (inactive) | 0.622 | -1.78 (inactive) | -0.754 (inactive) | -2.43
COc1ccccc1CN1C(=O)c2ccccc2[C@@H](C(=O)NCc2ccccc2)[C@@H]1c1ccc(CO)cc1 | -0.13 | -0.107 (inactive) | 1.29 (inactive) | 0.648 (inactive) | -1.35 (inactive) | -0.515 | -0.176 | 0.408 | 0.48 | 0.496 | -0.0367 (inactive) | 0.148 | 1.8 (inactive) | 0.566 (inactive) | 0.708 (inactive) | 0.205 (inactive) | 0.161 | -1.11 (inactive) | 0.148 (inactive) | -0.707
CC(CO)N1C(=O)[C@@H]2C3C(=O)OCCC/C=C\[C@H]3OC23C=CCN(CCN2CCOCC2)C(=O)[C@@H]13 (stereo not given in full) | 0.0719 | 0.795 (inactive) | -1.1 (inactive) | -0.476 (inactive) | -0.183 (inactive) | -0.254 | -0.201 | -0.951 | -0.776 | 1.21 | 0.253 (inactive) | -0.348 | 0.901 (inactive) | 0.0448 (inactive) | 1.7 (inactive) | 0.01 (inactive) | 0.0058 | 0.238 (inactive) | -0.398 (inactive) | 1.05
Cc1c(NC(=O)/C(C#N)=C/c2cccc([N+](=O)[O-])c2)c(=O)n(-c2ccccc2)n1C | 0.233 | -3.67 (inactive) | -1.97 (inactive) | -0.554 (inactive) | -1.47 (inactive) | 0.891 | -0.0774 | 0.659 | 1.12 | 0.478 | 0.969 (inactive) | -0.173 | 0.468 (inactive) | -0.376 (inactive) | -0.451 (inactive) | -0.481 (inactive) | 2.39 | -1.36 (inactive) | -0.497 (inactive) | 0.864
O=C1NC(=O)C2C1C=CC(C(O)c1ccc(-c3ccccc3)s1)N2Nc1ccc(Cl)cc1Cl (stereo not given) | 0.289 | -1.1 (inactive) | -1.77 (inactive) | -0.136 (inactive) | -0.128 (inactive) | 1.34 | 0.0569 | 0.344 | 0.14 | -0.82 | -2.23 (inactive) | -0.141 | 2.29 (inactive) | 1.58 (inactive) | -0.666 (inactive) | 1.07 (inactive) | -1.09 | 0.964 (inactive) | -3.15 (inactive) | -0.664
COCC(=C=CC[C@H](O)c1cccc(OCCO)c1)C[C@H](O)c1cc(Cl)cc(Cl)c1O | 0.556 | -0.465 (inactive) | -0.494 (inactive) | 10 (active) | 0.32 (inactive) | -0.128 | 0.0104 | 1.06 | 0.878 | 1.77 | 0.652 (inactive) | 0.0012 | 22.1 (active) | 5.78 (inactive) | 0.658 (inactive) | 1.21 (inactive) | 0.232 | -0.707 (inactive) | -0.429 (inactive) | -1.25
COCCOC(=O)N1C(=O)[C@@]2(c3cc(C#CC4=CCCCC4)ccc31)[C@H](c1ccc(OCCO)cc1)N1[C@H](c3ccccc3)[C@H](c3ccccc3)OC(=O)[C@H]1[C@@H]2C(=O)N1CCc2cc(OC)c(OC)cc2C1 | 0.687 | -0.496 (inactive) | -0.536 (inactive) | -0.258 (inactive) | -0.513 (inactive) | 0.606 | 0.346 | 0.359 | 1.17 | 1.32 | 1.8 (inactive) | 0.26 | 3.15 (inactive) | 2.02 (inactive) | 0.817 (inactive) | 1.13 (inactive) | 0.0337 | 0.711 (inactive) | 0.842 (inactive) | 1.43
